High-throughput results from PubChem.
HT1080 IDH1KD tx: kills HT-1080 cells with IDH1 knockdown; hit rate 2% among 360,000; Potency, µM (doses to about 46.1 µM), for the others: at the highest dose activity, negative = toxicity, actives largely listed as cytotoxic; AID 686971; HT-1080 IDH1 knockdown viability, ATP luminescence, 48 h;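 note: 0% = DMSO wells and -100% = cell-free medium wells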
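CellTiter-Glo luminescence after 48 h compound exposure at 37 degrees C of IDH1-knockdown HT-1080 cells in 5% FBS RPMI. %Activity scaled between DMSO wells and cell-free media wells, with curves fitted and assigned curve classes.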
HepG2 tox: kills HepG2 cells in TGF-b inhibitor counter-screen; HepG2 CAGA-GFP viability, ATP luminescence, 18 h; Potency, µM (series often up to 46.1 µM), for the others: top-dose activity change, negative = cytotoxicity, hits mostly cytotoxic; hit rate 0.76% among 410,000; AID 588856
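CellTiter-Glo luminescence gave cytotoxicity after 18 hours at 37 degrees C. The cells were HepG2 CAGA-GFP in 1% FBS DMEM, stimulated with 500 pg/mL TGF-beta after compound addition. %Activity was normalised to no-cell wells (complete cell-killing) and DMSO (no toxicity), and curves were fitted and classified.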
HT1080-NT tox: kills 2HG-producing HT-1080-NT fibrosarcoma cells | HT-1080-NT fibrosarcoma viability, CellTiter-Glo ATP luminescence, 48 h | Potency, µM (top dose mostly 46.1 µM), inactives show at the highest dose activity, negative = less viability, most hits filed as cytotoxic | hit rate 1.6% among 360,000 | AID 686970;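 note: NT is the 2HG producing partner of a matched IDH1 knockdown line; 0% = DMSO-treated cells and -100% = media-only wells without cells; nearly all actives have a fitted effect of over 55% in size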
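750 cells/well, RPMI + 5% FBS; 2 h settle, compound pin-transfer, 48 h at 37 degrees C. CellTiter-Glo 10 min RT, luminescence. Normalized to DMSO and media-only wells.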
DT40 TDP1 CPT: DT40-hTDP1 cell growth loss with CPT | chicken DT40 Tdp1-/-;hTDP1 cells + 20 nM CPT, ATP luminescence, 48 h | Potency, µM (highest dose often 46.2 µM), without a hit: at the highest dose activity change, negative = growth inhibition, hits mostly inhibitors | hit rate 12% among 420,000 | AID 686979; note: % is set by controls: 0 for no effect and ±100 for the full control effect; nearly all actives have a fitted effect of over 55% in size
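Chicken DT40 Tdp1-/- cells stably complemented with human TDP1 were seeded at 400 cells/well in medium containing 20 nM camptothecin, exposed to pin-transferred compounds, and grown at 37 °C for at least 48 hr. Viability was read as ATP luminescence.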
TGFb SMAD3 inh: inhibitors of TGF-b signaling. Potency, µM (doses to about 46.1 µM), for the others: at the top dose activity, negative = inhibition, actives largely listed as inhibitors. AID 588855. hit rate 1.2% among 410,000. HepG2 CAGA-GFP TGF-b/SMAD3 reporter, GFP fluorescence, 18 h; TGF-beta stimulated, 500 pg/mL final; note: % is set by controls: 0 for no effect and ±100 for the full control effect; nearly all actives have a fitted effect of over 65% in size
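Inhibition of TGF-beta-driven CAGA-GFP reporter expression in HEPG2 cells is measured by cellular GFP fluorescence after 18 h stimulation with 500 pg/mL recombinant TGF-beta in 1% FBS medium at 37 degrees C.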
DT40 TDP1 no CPT: qHTS for Inhibitors of human tyrosyl-DNA phosphodiesterase 1 (TDP1): qHTS in cells in absence of CPT. AID 686978, 2013. Potency, µM (highest dose often 46.2 µM), inactives show top-dose activity change, negative = growth inhibition, most hits filed as inhibitors. hit rate 15% among 420,000. DT40 Tdp1-/- hTDP1 cells, no CPT, ATP luminescence, 48 h; note: % is set by controls: 0 for no effect and ±100 for the full control effect; nearly all actives have a fitted effect of over 55% in size
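Chicken DT40 Tdp1-/- cells complemented with human TDP1, screened without camptothecin (DMSO vehicle only), 400 cells/well. Compounds pin-transferred, cells incubated at 37 °C for at least 48 hr. Growth read as ATP-dependent luminescence (CellTiter-Glo, 30 min at RT).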
* hit, by the source's call; u = inconclusive; x = not tested or not shown; [ ] = another dose, or the depositor's remark. Most compounds without a hit are left out; they make up all but 17% or so of the library. Calls come from the whole dose curve; as a rule, active = well fitted curve in the direction sought with a large enough effect; inconclusive = small, poorly fitted or top-dose-only effect, or another doubt; inactive = no such curve, though single readings can be large; an effect the other way counts as inactive or inconclusive. Potency is the fitted concentration of half-maximal effect.

SMILES | HT1080 IDH1KD tx | HepG2 tox | HT1080-NT tox | DT40 TDP1 CPT | TGFb SMAD3 inh | DT40 TDP1 no CPT
Cc1cccc(COc2ccc(-c3cc(C(F)(F)F)n4nc(C)cc4n3)cc2)c1 | x | -33% | x | u | -8% | u
Cc1ccc(OCCn2cc(/C=N/NC(=O)c3ccncc3)c3ccccc32)cc1 | u | -29% | -29% | u | u | 23µM*
CCOc1ccc(C(=O)c2oc3ccccc3c2NC(=O)c2cc(=O)c3ccc(C)cc3o2)cc1 | x | -14% | x | -3% | -7% | -16%
COc1cccc(NC(=O)Cn2cc(C=O)c3ccccc32)c1 | -14% | -49% | -26% | 16µM* | u | 26µM*
COc1cccc(N2CC(O)Cn3c2nc2c3c(=O)n(CCCc3ccccc3)c(=O)n2C)c1 (stereo not drawn) | -17% | 1% | -3% | 12µM* | u | 16µM*
O=C(COC(=O)c1ccccc1O)Nc1cccc(S(=O)(=O)N2CCCC2)c1 | 1% | 1% | 1%[9.24 µM] | -26% | 14% | 3%
O=C(NCCN1CCN(c2ccc([N+](=O)[O-])cc2)CC1)NCc1ccccc1 | -16% | -18% | -7% | u | u | 8.2µM*
CCc1cccc(NC(=O)Cn2cc(C=O)c3ccccc32)c1 | 16µM* | -25% | u | 9.2µM* | u | 10µM*
CC(C)c1ccc(/C=N/NC(=O)c2ccccc2Cl)cc1 | 6.5µM* | 25% | 7.3µM* | 4.1µM* | -13% | 2.9µM*
CS(=O)(=O)c1ccc(C(=O)OCC(=O)NC23CC4CC(CC(C4)C2)C3)cc1[N+](=O)[O-] | -22% | -99% | u | u | u | u
CCOc1ccc(NC(=O)Nc2nnc(N3CCCCC3C)s2)cc1 (stereo not drawn) | x | 4% | x | 23µM* | -15% | 23µM*
Cc1ccc([N+](=O)[O-])cc1NC(=O)c1ccoc1C | -1% | 2% | 5% | u | -9% | -24%
COc1cccc(CSc2nc(-c3ccccc3F)nc3c2Cc2c(CO)cnc(C)c2O3)c1 | x | 3% | x | u | 9% | 21µM*
Cn1cc(/C=C2\SC(=O)N(c3ccc(O)cc3)C2=O)c2ccccc21 | u | -31% | u | u | u | 16µM*
CCc1cc(C(=O)N2CCN(c3ccccn3)CC2)sc1C | 2% | -23% | 21% | u | -6% | -29%
COC(=O)c1c(C(=O)OC)c2ccncn2c1Cl | 9% | 0% | 13% | -15% | -8% | -29%
CCN1CCc2c(sc(N)c2C(N)=O)C1 | -2% | 0% | -7% | u | 15% | 23µM*
CCCCCCn1c(SCC(=O)NC2CCS(=O)(=O)C2)nc2ccccc2c1=O (stereo not drawn) | 7% | -4% | 0% | -17% | -11% | -6%
Cc1ccccc1Cn1c2ccccc2c2cnn(CC(=O)NCC(C)c3ccccc3)c(=O)c21 (stereo not drawn) | x | 7% | x | u | 17% | -44%
CS(=O)(=O)c1ccc(NC(=O)CCN2C(=O)C3CC=CCC3C2=O)cc1 (stereo not drawn) | 8% | 8% | 10% | 1% | 22% | 5%
CCN(CC)CCN(C(=O)CCOc1ccccc1)c1nc2c(F)cc(F)cc2s1 | -2% | -20% | 2% | u | -15% | 18µM*
Cc1ccoc1C(=O)NCCNc1ccc(Cl)cc1[N+](=O)[O-] | 3% | -2% | 0% | -23% | 2% | -30%
COc1cc(/C=N/NC(=O)c2cc(C)oc2C)cc(OC)c1OC | 14% | 3% | 21% | u | 8% | -14%
NC(=O)c1ccc[n+]([C@@H]2O[C@H](COP(=O)([O-])OP(=O)(O)OC[C@H]3O[C@@H](n4cnc5c(N)ncnc54)[C@H](O)[C@@H]3O)[C@@H](O)[C@H]2O)c1 | x | x | x | 7%[21.1 µM] | x | -18%[21.1 µM]
CSCCC(NC(=O)c1ccco1)C(=O)NCC1CCCO1 (stereo not drawn) | -2% | -13% | 1% | 16% | 3% | 3.3µM*
SMILES | HT1080 IDH1KD tx | HepG2 tox | HT1080-NT tox | DT40 TDP1 CPT | TGFb SMAD3 inh | DT40 TDP1 no CPT
CCOc1ccccc1-n1nnnc1SCC(=O)N1CCCC1=O | -1% | 5% | 9% | -21% | -4% | 2%
CCOc1ccc(C(c2c(NC(=O)c3ccco3)sc(C)c2C)N2CCOCC2)cc1 (stereo not drawn) | -21% | -1% | 8%[9.24 µM] | 23µM* | u | u
COc1ccc(CCNC(=O)C(=O)NCC2CCCN2S(=O)(=O)c2ccccc2)cc1OC (stereo not drawn) | -17% | -3% | -10% | u | -3% | 13µM*
CC1(C)Cc2c(C#N)c(SCC(=O)c3ccccc3)nc(N3CCOCC3)c2CS1 | 12% | -27% | 18% | u | 0% | 16µM*
CN1CCN(c2ccc(C(CC(N)=O)NC(=O)Cc3ccc(Br)cc3)cc2[N+](=O)[O-])CC1 (stereo not drawn) | -2% | 0.32µM* | -3% | 3% | -13% | 3%
Fc1ccccc1CNCCCSc1nnnn1-c1ccccc1 | x | -24% | x | 16µM* | u | u
COc1ccc(-c2onc(C)c2C)cc1S(=O)(=O)N1CCc2ccccc21 | x | -30% | x | 16µM* | -4% | u
O=C(NCc1ccccc1)c1[nH]c(C(F)(F)F)nc1-c1ccccc1 | 0% | -35% | 0% | -8% | 1% | -11%
CCOCc1cc(CN2CCN(c3cccc(C(F)(F)F)c3)CC2)c(O)c2ncccc12 | x | -36% | x | 6.5µM* | 2.8µM* | 6.5µM*
COc1ccccc1C(=O)Nc1sc(Nc2ccccc2)nc1C(N)=O | x | -60% | x | 12µM* | 14% | 6.5µM*
CS(=O)(=O)c1ccc(C(=O)OCC(=O)NCC2CCCO2)cc1[N+](=O)[O-] (stereo not drawn) | x | -52% | x | 10µM* | u | 7.9µM*
COc1ccc2c(CCNC(=O)/C=C/c3ccc(OC)c(OC)c3)c[nH]c2c1 | -25% | 1% | -23% | u | 0% | 18µM*
CCn1c(=O)n(CC)c2cc(NC(=O)C(C)c3ccccc3)c(Br)cc21 (stereo not drawn) | -4% | 1% | -8% | u | 1% | u
O=C(Nc1ccc(C(F)(F)F)cc1)C1CCN(S(=O)(=O)c2ccc(N3CCCC3=O)cc2)CC1 | u | 0% | -8% | 2.6µM* | u | u
